High-throughput results deposited in PubChem BioAssay by several laboratories.
GDH-TPI inh = counter-screen for M. tuberculosis FBA inhibitors: GDH-TPI coupled enzymes. inhibition, % at 4.8 µM. hit rate 1.2% among 360,000. GDH-TPI coupled enzyme counterscreen, NADH absorbance; in the data active = inhibition above about 30%;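 note: 0% = DMSO wells and 100% = wells lacking the enzyme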
FadD28 FP inh = M. tuberculosis FadD28 bisubstrate binding inhibition | FadD28 bisubstrate probe binding, fluorescence polarization | inhibition, % at 12.5 µM | hit rate 0.22% among 360,000 | AID 588549; in the data active = inhibition above about 8.5%, passing the limit was not always enough
Mtb BioA inh = inhibitors of Mycobacterium tuberculosis BioA enzyme; purified M. tuberculosis BioA enzyme, plate reader; inhibition, % at 9.99 µM; hit rate 0.096% among 360,000; in the data active = inhibition above about 40%
Mtb FBA inh = Mtb fructose-bisphosphate aldolase inhibition; P9WQA3; purified M. tuberculosis FBA, fluorescence read-out; inhibition, % at 1 µM; hit rate 2.3% among 360,000; AID 588726; in the data active = inhibition above about 27%;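 note: 0% = vehicle and 100% = reference inhibitor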
Target sequence (P9WQA3 whole entry, looked up): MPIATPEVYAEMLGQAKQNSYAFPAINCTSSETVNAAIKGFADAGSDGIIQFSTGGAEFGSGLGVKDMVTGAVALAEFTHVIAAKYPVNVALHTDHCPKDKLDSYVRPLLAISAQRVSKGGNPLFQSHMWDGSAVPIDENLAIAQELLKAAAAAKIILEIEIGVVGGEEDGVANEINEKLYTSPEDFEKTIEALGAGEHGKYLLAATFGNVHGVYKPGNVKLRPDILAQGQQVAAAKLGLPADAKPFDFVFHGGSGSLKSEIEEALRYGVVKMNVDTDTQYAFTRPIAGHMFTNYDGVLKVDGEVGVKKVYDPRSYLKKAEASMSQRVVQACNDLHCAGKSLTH
SARS 3CLpro inh = SARS-CoV 3CLpro protease inhibition | P0C6X7 | recombinant SARS-CoV 3CLpro, quenched FRET peptide cleavage | inhibition, % at 6 µM | hit rate 0.14% among 290,000; in the data active = inhibition above about 12%
Starred values were filed as active, the others as inactive; . = not tested or not shown; + = active, no number. This is a sample that favours compounds with a hit; in the whole collection about 3.1% have one here.

SMILES	GDH-TPI inh	FadD28 FP inh	Mtb BioA inh	Mtb FBA inh	SARS 3CLpro inh
N#C/C(=C/c1ccc(Br)o1)C(N)=O	45*	0	0	0	3
CCOC(=O)CCc1c(C)c2ccc(OCc3nn[nH]n3)cc2oc1=O	-2	-2	4	+	-3
N#Cc1nc(-c2ccccc2F)oc1NC1CCCCC1	0	-2	-1	175*	-2
CN1C(=O)c2cc(NC(=O)c3cccs3)ccc2OC[C@@H]2O[C@H](CC(=O)N3CCCCC3)CC[C@@H]21	.	.	2	.	.
CC(C)NC(=O)Nc1ccc2c(c1)C(=O)N([C@H](C)CO)C[C@H](C)[C@@H](CN(C)S(=O)(=O)c1ccc(Cl)cc1)OCCCC[C@H](C)O2	.	.	1	.	.
O=C(C[C@H]1C[C@@H]2c3cc(NS(=O)(=O)c4ccc(F)cc4)ccc3O[C@@H]2[C@H](CO)O1)NCc1cc(F)ccc1F	.	.	0	.	.
Cc1[nH]c(C(=O)N/N=C/c2ccc(C(=O)O)cc2)c(C)c1C(=O)N/N=C/c1ccc(C(=O)O)cc1	74*	-8	-1	-1	0
CO[C@@H]1CN(C)C(=O)c2ccc(NC(C)=O)cc2OC[C@H](C)N(Cc2ccc(F)cc2)C[C@@H]1C	.	.	2	.	.
N#C/C(=C/c1ccc(-c2ccc(S(N)(=O)=O)cc2)o1)c1nc2ccccc2s1	7	20*	.	-15	-2
O=C(O)CCn1c(-c2ccccn2)nc2ccccc21	0	1	-1	27*	0
Cc1cccc(N(CC(=O)NC2CCCCC2)C(=O)c2ccc(C)s2)c1	4	-4	0	-2	7
Cc1ccn2c(C(=O)N/N=C\c3cccs3)c(C)nc2c1	62*	-1	14	0	-3
O=C(NCCc1ccccc1)c1nc2nc(-c3cccs3)cc(C(F)(F)F)n2n1	31*	-2	-2	+	-2
O=C(NCCN1CCOCC1)c1ccc2c(c1)N(Cc1ccc(F)cc1)C(=O)CS2	2	-1	2	-1	10
Cc1cc(C(=O)Nc2ccc3c(c2)C(=O)N(C)[C@@H]2CC[C@H](CC(=O)NCC(F)(F)F)O[C@@H]2CO3)no1	.	.	-1	.	.
O=C(O)COc1ccc2nsnc2c1Cl	6	-3	1	42*	2
O=C(N/N=C/c1ccc2ncccc2c1)c1cc(-c2cccs2)nc2ccccc12	39*	-1	-5	14	3
O=C(CCC1CCCN(C(=O)c2ccco2)C1)NCc1ccccc1F (configuration not stated)	27	-1	-3	2	1
c1csc(-c2nc3nc4ccccc4nc3n2Cc2ccc3c(c2)OCO3)c1	25	-2	-2	2	9
CCC1OC23CCCCC2C(C#N)(C(=N)O3)C1(C#N)C#N (configuration not stated)	13	4	-7	58*	1
COc1cc(/C=C(/C#N)c2ccc(F)cc2)ccc1OCc1ccc(C(=O)O)o1	45*	-4	0	1	6
CO[C@H]1CN(C)C(=O)c2cc(NS(=O)(=O)CC(F)(F)F)ccc2OC[C@@H](C)N(Cc2cccnc2)C[C@H]1C	.	.	-1	.	.
C[C@@H]1CCCCO[C@H](CN(C)Cc2ccccc2)[C@@H](C)CN([C@@H](C)CO)C(=O)c2cc(NC(=O)CCC(F)(F)F)ccc2O1	.	.	2	.	.
CCCOc1ccc(-c2nc(C#N)c(NCC3CCCO3)o2)cc1 (configuration not stated)	17	2	0	121*	1
Cc1ccc(S(=O)(=O)Nc2ccc3c(c2)C(=O)N([C@@H](C)CO)C[C@H](C)[C@@H](CN(C)S(=O)(=O)c2c(C)noc2C)OCCCC[C@H](C)O3)cc1	.	.	0	.	.
SMILES	GDH-TPI inh	FadD28 FP inh	Mtb BioA inh	Mtb FBA inh	SARS 3CLpro inh
Cc1ccccc1CS(=O)(=O)CC(O)CN1CCCC1=O (configuration not stated)	0	-2	0	+	2
COc1cc(/C=C2\SC(=S)N(CC(=O)O)C2=O)ccc1OS(=O)(=O)c1ccc(C)cc1	27	9.7*	3	2	.
CC1CCCC(C)N1C(=C(Cl)Cl)C(=C1SCCS1)[N+](=O)[O-] (configuration not stated)	8	16*	.	-1	0
CCOCCCn1c(=N)c(C(=O)NCc2ccc3c(c2)OCO3)cc2c(=O)n3cccc(C)c3nc21	10	-2	2	6	-2
N#Cc1c(NC(=O)c2ccco2)sc2c1CCC2	20	1	0	1	-3
CC(/C=N/NC(=O)Cn1cnc2c1c(=O)n(C)c(=O)n2C)=C\c1ccco1	41*	0	0	1	5
COC(=O)c1cnn(-c2ccc(F)cc2F)c1/C=N/NC(=S)NC(C)(C)C	36*	-1	-1	-1	-3
COc1cc(/C=N/NC(=O)CN(Cc2ccccc2)S(=O)(=O)c2ccc3c(c2)OCCO3)ccc1O	11	22*	.	3	4
COc1ccc(CCNS(=O)(=O)c2c(C)nc3scc(C)n3c2=O)cc1OC	4	.	0	0	2
CCCC(=O)Nc1ccc2c(c1)OC[C@@H](C)N(CC1CCOCC1)C[C@@H](C)[C@@H](OC)CN(C)C2=O	.	.	1	.	.
O=C(CSc1n[nH]c(=O)[nH]c1=O)N/N=C/C=C/c1ccccc1	43*	0	.	-1	3
COc1cccc(N2CCN(C(=O)c3cc4c(OC)c(OC)c(OC)cc4[nH]3)CC2)c1	-8	-3	0	1	1
CN1CCN(S(=O)(=O)c2ccc(N3CCN(S(=O)(=O)/C=C/c4ccccc4)CC3)nc2)CC1	8	-3	0	2	1
CCc1cc2c3c(c(=O)oc2cc1OC(C)C(=O)O)CCCC3 (configuration not stated)	16	-7	2	159*	4
C[C@@H]1CCCCO[C@@H](CN(C)C(=O)c2ccccc2)[C@@H](C)CN([C@@H](C)CO)C(=O)c2cc(NS(=O)(=O)c3ccc(F)cc3)ccc2O1	.	.	2	.	.
Cc1ccc(S(=O)(=O)Nc2ccc3c(c2)C(=O)N([C@@H](C)CO)C[C@H](C)[C@H](CN(C)C(=O)C2CCCCC2)OCCCC[C@H](C)O3)cc1	.	.	2	.	.
C[C@@H]1CN([C@H](C)CO)C(=O)Cc2cc(NC(=O)C3CC3)ccc2O[C@@H]1CN(C)S(C)(=O)=O	.	.	-2	.	.
O=C(C1CC1)N1CCCCN2[C@@H](CO)[C@@H](c3ccc(-c4ccncc4)cc3)[C@@H]2C1	.	.	2	.	.
C[C@@H]1CN([C@@H](C)CO)C(=O)c2cc(NC(=O)c3ccncc3)ccc2O[C@@H](C)CCCCO[C@@H]1CN(C)C(=O)C1CCCCC1	.	.	2	.	.
CCOc1cc(/C=C2\NC(=O)NC2=O)ccc1OC(C)C(=O)O (configuration not stated)	47*	0	-1	-1	-1
COCC(=O)Nc1ccc2c(c1)[C@H]1C[C@@H](CC(=O)NCc3ccc(Cl)cc3)O[C@@H](CO)[C@H]1O2	.	.	0	.	.
COc1cc(C=C2NC(=O)NC2=O)ccc1O	35*	2	-1	4	.
COc1cc(/C=N/Nc2cc(C)nc(NS(=O)(=O)c3ccc(C)cc3)n2)ccc1O	54*	1	.	-1	1
O=C(CCl)Nc1cccc(Oc2ccccc2)c1	-6	-7	1	-5	6
Cc1ccccc1C(=O)N=c1c(C#N)cc2c(=O)n3cccc(C)c3nc2n1Cc1ccco1	.	.	.	.	-3
Cc1ccc(-c2cc(-c3ccccc3)nc(N)c2C#N)o1	-2	-4	-3	133*	5
